Out of some 5,600 compounds screened, about 390 (7%) showed an effect of 50% or more. This is one part of a sample in which strong results are shown more often than they occur. Non-standard residues stand in square brackets, D forms with d. Residues, ends and D or L forms follow the SMILES beside them.

Consider 51 compounds from ChEMBL document CHEMBL4808148, “HDAC6 screening dataset using tau-based substrate in an enzymatic assay yields selective inhibitors and activators” (2021).

The target of the test is T1, Protein deacetylase HDAC6 (Homo sapiens) (UniProt Q9UBN7).
T1 sequence (whole entry): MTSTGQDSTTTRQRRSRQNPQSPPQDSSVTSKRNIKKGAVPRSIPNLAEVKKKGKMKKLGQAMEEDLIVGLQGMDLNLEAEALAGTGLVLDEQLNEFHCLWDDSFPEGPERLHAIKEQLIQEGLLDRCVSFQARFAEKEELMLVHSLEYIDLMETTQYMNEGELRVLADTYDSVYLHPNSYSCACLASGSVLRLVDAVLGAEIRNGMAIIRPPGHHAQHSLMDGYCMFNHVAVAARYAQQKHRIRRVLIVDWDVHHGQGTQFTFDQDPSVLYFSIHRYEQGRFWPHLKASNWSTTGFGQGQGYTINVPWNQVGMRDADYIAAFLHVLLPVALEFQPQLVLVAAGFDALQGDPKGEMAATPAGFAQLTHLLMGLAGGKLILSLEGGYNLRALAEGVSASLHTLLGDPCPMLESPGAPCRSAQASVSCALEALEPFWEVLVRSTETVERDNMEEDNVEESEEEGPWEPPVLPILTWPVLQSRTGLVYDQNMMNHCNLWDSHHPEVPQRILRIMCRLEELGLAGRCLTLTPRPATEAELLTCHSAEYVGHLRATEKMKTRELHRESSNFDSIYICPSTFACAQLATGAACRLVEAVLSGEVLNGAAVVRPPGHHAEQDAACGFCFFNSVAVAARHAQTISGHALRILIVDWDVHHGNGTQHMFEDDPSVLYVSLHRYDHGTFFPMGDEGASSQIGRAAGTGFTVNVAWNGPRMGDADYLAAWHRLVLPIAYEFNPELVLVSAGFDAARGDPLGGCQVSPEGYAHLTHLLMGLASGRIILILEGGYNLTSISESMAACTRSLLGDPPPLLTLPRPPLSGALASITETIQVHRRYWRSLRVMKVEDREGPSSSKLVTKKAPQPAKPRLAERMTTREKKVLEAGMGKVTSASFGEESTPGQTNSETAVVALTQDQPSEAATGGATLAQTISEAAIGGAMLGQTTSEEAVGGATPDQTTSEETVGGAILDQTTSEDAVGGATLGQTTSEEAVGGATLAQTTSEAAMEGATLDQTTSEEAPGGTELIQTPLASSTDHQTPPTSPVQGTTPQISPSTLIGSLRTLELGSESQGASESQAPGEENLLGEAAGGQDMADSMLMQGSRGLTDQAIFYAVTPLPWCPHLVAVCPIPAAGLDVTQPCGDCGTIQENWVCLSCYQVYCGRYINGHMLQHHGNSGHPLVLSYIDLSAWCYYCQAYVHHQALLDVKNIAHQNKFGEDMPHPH
The conditions noted are these: at 10 µM.
Usually inhibition stands for the drop in the measured response relative to a control, in per cent. `Nc1ccc2cc3ccc(N)cc3nc2c1`: the inhibition was 6.02%.
For the compound `O=C(Nc1cc2cc[nH]c2cn1)c1ccccc1`, the inhibition stood at 105%.
On to `CC(C)C[C@H](NC(=O)CNC(=O)[C@H](Cc1ccc(O)cc1)NC(=O)[C@H](CO)NC(=O)[C@H](Cc1c[nH]c2ccccc12)NC(=O)[C@H](Cc1cnc[nH]1)NC(=O)[C@@H]1CCC(=O)N1)C(=O)N[C@@H](CCCNC(=N)N)C(=O)N1CCC[C@H]1C(=O)NCC(N)=O`, for which the inhibition was determined as 18.4%.
On to `O=C(NCc1ccc2c(c1)OCO2)c1c(Cl)cccc1Cl`, for which the inhibition was found to be 76.1%.
In the case of `Cc1ccc(C)c(OCCCC(C)(C)C(=O)O)c1`, the inhibition turned out to be 7.2%.
Then `CCCc1c(OCC(O)COc2ccc3c(=O)cc(C(=O)O)oc3c2CCC)ccc(C(C)=O)c1O` (stereo unspecified), with 22.7%; and `O=C(/C=C/C=C/c1ccc2c(c1)OCO2)N1CCCCC1`, with 115%; and `CC[C@@H]1C[C@H](N(Cc2cc(C(F)(F)F)cc(C(F)(F)F)c2)C(C)=O)c2cc(C(F)(F)F)ccc2N1C(=O)OC(C)C`, with 3.27%.
Then `COC(=O)c1cnn(-c2ccc(F)cc2F)c1/C=N/NC(=S)NC(C)(C)C`, with 0.12%; and `CN(C(=O)C(Cl)Cl)c1ccc(OC(=O)c2ccco2)cc1`, with 5.17%; and `CC(C)(C)c1ccc(/C=C/C(=O)Nc2ccc3c(c2)OCCO3)cc1`, with -7.4%.
The value for `Cc1c(OCc2cccc(-c3ccc(C(=O)O)cc3)c2)cc2c(c1C)C(=O)C(C1CCCC1)C2` (stereo unspecified) was -0.56%; that for `O=[N+]([O-])c1cccc2c(Br)n[nH]c12` was -0.83%.
Regarding `C[C@@H]([C@@H](O)c1ccc(O)cc1)N1CCC(O)(c2ccccc2)CC1`, the inhibition amounted to 14.2%.
For the compound `Cc1noc(-c2ccc(-c3ccc(CC(=O)O)cc3)cc2)c1NC(=O)O[C@H](C)c1ccccc1`, the inhibition was found to be 15.4%.
Take `COC(=O)/C=C/c1cc(O)ccc1O`: the inhibition worked out at 28.1%.
The value for `CC(=O)NCC(=O)N[C@H](CCC(=O)O)C(=O)O` (Ac-Gly-[dE]-OH) was 1.3%; that for `O=C1Nc2cc(Br)ccc2/C1=C1/Nc2ccccc2/C1=N\O` was 93.4%; that for `O=C(Nc1cccc2c(=O)cc(-c3nnn[nH]3)oc12)c1ccc(OCCCCc2ccccc2)cc1` was 9.45%.
The value for `C[C@H]1[C@H](C)CC[C@]2(C(=O)O)CC[C@]3(C)C(=CC[C@@H]4[C@@]5(C)C[C@@H](O)[C@H](O)[C@@](C)(CO)[C@@H]5CC[C@]43C)[C@H]12` was -0.26%.
Consider `CONC(=N)c1ccc(-c2ccc(-c3ccc(C(=N)NOC)cc3)o2)cc1`, for which the inhibition was 28.6%.
Turning to `N#C/C(=C\c1ccc(O)c(O)c1)C(=O)NCCCc1ccccc1`, the inhibition amounted to 88.2%.
Then `O=C1NC(=O)/C(=C/c2ccc3c(c2)OC(F)(F)O3)S1`, with 0.87%; and `CC1=NN(c2ccccc2)C(=O)C1`, with -9.97%.
As for `CCS(=O)(=O)CCn1c([N+](=O)[O-])cnc1C`, the inhibition is -4.7%.
On to `Clc1ccc2c(NCCNc3ccnc4cc(Cl)ccc34)ccnc2c1`, for which the inhibition stood at 14.9%.
The value for `CCn1cc(C(=O)O)c(=O)c2ccc(-c3ccncc3)cc21` was 30.6%; that for `C[C@@H]1CN(CC(=O)Nc2ccc3c(c2)Cc2cccc(-c4cc(=O)cc(N5CCOCC5)o4)c2S3)C[C@H](C)O1` was 61%.
Regarding `COc1cccc([C@@H](C)NCCCc2ccccc2Cl)c1`, the inhibition turned out to be 2.6%.
Then `C=C1C(=O)O[C@H]2[C@H]1CC/C(C)=C\CC[C@@]1(C)O[C@@H]21`, with 9.8%.
Then `CC1(N)CCN(c2cnc(-c3cccc(Cl)c3Cl)c(N)n2)CC1`, with 21.6%; and `CC1(C)CCC(C)(C)c2cc(C3(c4ccc(C(=O)O)cc4)OCCO3)ccc21`, with -3.33%; and `COc1cccc(-c2cc(=O)c3ccccc3o2)c1N`, with 97.4%.
Then `O=C(O)CN(CCN(CC(=O)O)CC(=O)O)CC(=O)O`, with -8.06%; and `CN(Cc1ccc(C(C)(C)C)cc1)Cc1cccc2ccccc12`, with 2.21%; and `CC(CNS(=O)(=O)C(C)C)c1ccc(-c2ccc(C#N)cc2)cc1` (stereo unspecified), with 23.9%.
As to `Cc1cccc(C)c1NC(=O)c1ccc(N)cc1`, the inhibition was 7.12%.
The value for `Cc1c(Nc2ncccc2C(=O)O)cccc1C(F)(F)F` was 89.7%; that for `COc1cccc(OC)c1-c1cc(C(=O)N[C@@H](CC(C)C)C(=O)O)nn1-c1ccnc2cc(Cl)ccc12` was 6.09%; that for `Cn1cc(C2=C(c3cn(CCCSC(=N)N)c4ccccc34)C(=O)NC2=O)c2ccccc21` was -2.47%.
Turning to `CN(C)CC/C=C1\c2ccccc2CSc2ccccc21`, the inhibition amounted to 33.1%.
Then `O=[N+]([O-])c1cc([N+](=O)[O-])c(/C=C/c2ccc(Cl)c(Cl)c2)cc1/C=C/c1ccc(Cl)c(Cl)c1`, with 7.35%.
The value for `Nc1cc2c3ccccc3ccc2c2ccccc12` was 96%.
Then `Cc1c(C)c2c(c(C)c1O)CCC(C)(C)O2`, with 20.7%.
With `Cc1c(Cn2c(C)nc3c(C(=O)O)cc(N4CCOCC4)cc32)cccc1C(F)(F)F`, the inhibition stood at 13.4%.
The value for `CCOC(=O)c1cc2ccc(O)cc2oc1=O` was 55.9%.
The value for `O=C(Nc1cccc2cccnc12)c1ccc(N2C(=O)[C@@H]3[C@H](C2=O)[C@H]2C=C[C@@H]3C2)cc1` was -1.4%; that for `Cn1cc(C(=O)OCC2CCN(CCNS(C)(=O)=O)CC2)c2ccccc21` was -8.82%; that for `Nc1nccc2c1ncn2[C@@H]1O[C@H](CO)C(O)C1O` (stereo partly specified) was 11%.
`CC(C)C(=O)c1ccc(O)c(O)c1`: the inhibition turned out to be -4.84%.
Then `CCc1ccc(OCc2ccccc2C(=O)Nc2ccc3nc(C)cc(N)c3c2)cc1`, with 80.4%.
